Test results: PubChem BioAssay (NCATS)
Records with an inconclusive call do not appear. A call without a number means that no potency is given here. Active and inactive are the calls of the source. Calls follow the shape of the dose curve; as a rule, active = well fitted inhibition curve with a large enough effect; inconclusive = small, poorly fitted or top-dose-only effect, or effect the other way; inactive = flat fitted curve, though single readings scatter.
Potency is read from the fitted curve at half-maximal effect.

What follows are compounds tested against ATP-dependent 6-phosphofructokinase (Trypanosoma brucei brucei) (UniProt O15648) (assay: qHTS Assay to Find Inhibitors of T. brucei phosphofructokinase: hit validation (AID 492961)). Conditions: T. brucei PFK, ADP-Glo luminescence; series mostly up to 51.4 µM.
Chain of ATP-dependent 6-phosphofructokinase (Trypanosoma brucei brucei) (O15648 whole entry, looked up): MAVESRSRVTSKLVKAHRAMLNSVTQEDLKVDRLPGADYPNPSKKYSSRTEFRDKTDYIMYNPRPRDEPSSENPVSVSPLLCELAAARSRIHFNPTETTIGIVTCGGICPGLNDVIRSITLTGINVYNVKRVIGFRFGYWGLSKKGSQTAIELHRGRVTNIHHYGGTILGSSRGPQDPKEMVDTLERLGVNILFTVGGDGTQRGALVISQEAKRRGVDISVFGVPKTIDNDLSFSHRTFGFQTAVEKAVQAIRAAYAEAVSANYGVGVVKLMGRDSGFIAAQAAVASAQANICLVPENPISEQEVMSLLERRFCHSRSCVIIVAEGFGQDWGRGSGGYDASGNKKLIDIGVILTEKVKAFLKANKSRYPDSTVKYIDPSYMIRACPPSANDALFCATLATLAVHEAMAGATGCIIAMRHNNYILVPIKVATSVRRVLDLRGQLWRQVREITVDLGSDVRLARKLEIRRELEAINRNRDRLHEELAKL
Procedure, shortened: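 Compounds titrated; %activity normalized to 0x and 1x enzyme controls, curve-fitted. Readout: ADP-Glo luminescence after 45 min room-temperature reaction of 1.25 nM PFK, 0.1 mM ATP, 0.5 mM F6P, pH 8.0.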
`CCC1(c2ccccc2)C(=O)NC(=O)N(C(=O)c2ccccc2)C1=O` (stereo not given) was tested, and the Potency was “inactive”. For `O=C(NC(=O)c1c(F)cccc1F)Nc1ccc(Cl)c(Oc2ncc(C(F)(F)F)cc2Cl)c1`, the Potency was “inactive”. In the case of `CNC1(c2ccccc2Cl)CCCCC1=O` (stereo not given), the Potency is reported as “inactive”. With `N#CN` the Potency was “inactive”. In the case of `CCCC(C)(COC(N)=O)COC(=O)NC1CC1` (stereo not given), the Potency is reported as “inactive”. With `CCCC(C)C1(CC)C(=O)NC(=O)NC1=O` (stereo not given) the Potency was “inactive”. In the case of `c1cc2c(c(NC3=NCCN3)c1)CCCC2`, the Potency is reported as “inactive”. With `O=C(CS(=O)C(c1ccccc1)c1ccccc1)NO` (stereo not given) the Potency was “inactive”. `CN1[C@@H]2CC[C@H]1CC(OC1c3ccccc3CCc3ccccc31)C2` (stereo not given in full) was tested, and the Potency was “inactive”. `CC(C)Nc1ccc(Nc2ccccc2)cc1` was tested, and the Potency was “inactive”. In the case of `COC([CH2][Hg])CNC(=O)c1ccccc1OCC(=O)O` (stereo not given), the Potency is reported as 7.08 µM (active). With `O=C1CCCCC1CN1CCCCC1` (stereo not given) the Potency was “inactive”. For `CC(C)CCON=O`, the Potency was “inactive”. In the case of `O=[N+]([O-])c1cc(I)c(O)c(I)c1`, the Potency is reported as “inactive”. With `CCC1(C)CC(=O)NC(=O)C1` the Potency was “inactive”. `C[C@H]1CC[C@@H]2[C@@H](C)[C@H]3[C@H](C[C@H]4[C@@H]5CC=C6CC(O[C@@H]7O[C@H](CO)[C@H](O)[C@H](O[C@@H]8O[C@H](CO)[C@@H](O)[C@H](O)[C@H]8O)[C@H]7O[C@H]7O[C@@H](C)[C@H](O)[C@@H](O)[C@H]7O)CC[C@]6(C)[C@H]5CC[C@]34C)N2C1` (stereo not given in full) was tested, and the Potency was “inactive”. In the case of `Clc1ccc(C2(Cn3cncn3)OCCO2)c(Cl)c1`, the Potency is reported as “inactive”. For `C=CCC1(C(C)CCC)C(=O)N=C(S)NC1=O` (stereo not given), the Potency was “inactive”. With `ClC(Cl)(Cl)Cl` the Potency was “inactive”. For `CN1c2ccccc2C(NCCCCCCC(=O)O)c2ccc(Cl)cc2S1(=O)=O` (stereo not given), the Potency was “inactive”.
